Assay outcomes as filed in PubChem.
NPSR antag: blocks cAMP signaling of the human neuropeptide S receptor; Q6W5P4; CHO-NPSR cells, cAMP TR-FRET, antagonist mode; Potency, µM (titrated, usually from 38.3 µM), for the others: top-dose activity change, negative = inhibition, most hits filed as inhibitors; 220,000 compounds, 1% hits; note: potency is the fitted concentration of half-maximal effect; nearly all actives have a fitted effect of over 50% in size
ALOX12 inhib: blocks human 12-lipoxygenase activity; 150,000 compounds, 0.12% hits; Potency, µM (titrated, usually from 57.1 µM), for the others: at the top dose activity change, negative = inhibition, most hits filed as inhibitors; P18054; purified 12-hLO, xylenol orange hydroperoxide absorbance; note: potency is the fitted concentration of half-maximal effect; nearly all actives have a fitted effect of over 55% in size
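Hydroperoxide output read as Fe(III)-xylenol orange absorbance, 573-to-405 nm ratio, after 30 min reaction with 40 uM arachidonic acid. Enzyme: 150 nM purified human 12hLO, 15 min compound preincubation; 25 mM Hepes pH 7.0, room temperature.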
IMPase cell inh: membrane-permeable compound that blocks inositol monophosphatase; AID 901; CHO-M1 cells, IP1 accumulation, HTRF TR-FRET ratio; P97697; inhibition (IP1 accumulation), % at 46.1 µM; 120,000 tested, under 10 active; active = well fitted curve in the direction sought with a large enough effect in the signal ratio, not every such curve was filed as active; inconclusive = small, poorly fitted or top-dose-only effect, or a change in a side signal; inactive = no such curve, though single readings can be large or run the other way; the % refers to the signal ratio;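 note: cells stimulated with carbachol in lithium chloride buffer; plate controls were DMSO basal wells for no effect and reference inhibitor wells for full effect; higher means more IMPase inhibition seen as more IP1 and lower FRET ratio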
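Carbachol-driven Gq signalling in CHO-M1 cells (2000/well) generates IP1. Compounds that block IMPase raise IP1 and so reduce the FRET signal from Eu-anti-IP1 and d2-IP1 after a 10 min room-temperature lysis.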
IMPase Li inh: membrane-permeable IMPase blocker, potentiated with lithium; Potency, µM (highest dose often 59.4 µM), inactives show at the top dose activity, negative = IMPase inhibition, usual class: inhibitors; 210,000 compounds, 0.35% hits; CHO-M1 cells, IP1 TR-FRET (IP-One), carbachol + lithium; AID 1457;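 note: IP1 builds up when IMPase is blocked and the TR-FRET signal falls; potency is the fitted concentration of half-maximal effect; plate controls were basal vehicle for no effect and high inhibitor control for full effect; nearly all actives have a fitted effect of over 50% in size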
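Lithium-sensitised IP1 accumulation assay; M1-expressing CHO cells treated 30 min at 37C with compound. Competitive antibody detection by time-resolved FRET followed a 10 min room-temperature lysis step.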
HPGD block: inhibitors of human 15-hydroxyprostaglandin dehydrogenase (HPGD). P15428. purified HPGD, NADH fluorescence kinetic, PGE2 substrate. Potency, µM, for inactives: at the top dose activity change, negative = inhibition, usual class: inhibitors. 150,000 compounds, 4.3% hits; active = well fitted inhibition curve with a large enough effect, not every such curve was filed as active; inconclusive = small, poorly fitted or top-dose-only effect, or another doubt; inactive = no such curve, though single readings can be large or run the other way; note: potency is the fitted concentration of half-maximal effect
Target sequence (P15428 whole entry, looked up): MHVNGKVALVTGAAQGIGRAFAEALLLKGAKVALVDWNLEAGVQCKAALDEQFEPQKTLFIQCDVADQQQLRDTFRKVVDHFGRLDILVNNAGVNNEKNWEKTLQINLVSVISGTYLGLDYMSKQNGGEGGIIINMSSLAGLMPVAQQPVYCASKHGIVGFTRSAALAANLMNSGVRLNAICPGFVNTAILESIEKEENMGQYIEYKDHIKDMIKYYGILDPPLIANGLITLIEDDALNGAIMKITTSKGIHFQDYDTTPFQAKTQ
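NADH formation kinetics: reaction with 30 uM PGE2 and 1 mM NAD+ (final), 20 nM enzyme, Tris-HCl pH 8 with Tween 20, after 15 min compound preincubation at room temperature. Fluorescence change, last versus first of five reads.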
ALDH1A1 block: blocks purified human ALDH1A1 activity. 220,000 compounds, 7.3% hits. Purified ALDH1A1, NADH fluorescence, propionaldehyde substrate. Potency, µM (highest dose often 75.3 µM), for inactives: at the top dose activity, negative = inhibition, actives largely listed as inhibitors. P00352; active = well fitted inhibition curve with a large enough effect, not every such curve was filed as active; inconclusive = small, poorly fitted or top-dose-only effect, or another doubt; inactive = no such curve, though single readings can be large or run the other way;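 note: potency is the fitted concentration of half-maximal effect; plate controls were no enzyme wells and a reference inhibitor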
Target sequence (P00352 whole entry, looked up): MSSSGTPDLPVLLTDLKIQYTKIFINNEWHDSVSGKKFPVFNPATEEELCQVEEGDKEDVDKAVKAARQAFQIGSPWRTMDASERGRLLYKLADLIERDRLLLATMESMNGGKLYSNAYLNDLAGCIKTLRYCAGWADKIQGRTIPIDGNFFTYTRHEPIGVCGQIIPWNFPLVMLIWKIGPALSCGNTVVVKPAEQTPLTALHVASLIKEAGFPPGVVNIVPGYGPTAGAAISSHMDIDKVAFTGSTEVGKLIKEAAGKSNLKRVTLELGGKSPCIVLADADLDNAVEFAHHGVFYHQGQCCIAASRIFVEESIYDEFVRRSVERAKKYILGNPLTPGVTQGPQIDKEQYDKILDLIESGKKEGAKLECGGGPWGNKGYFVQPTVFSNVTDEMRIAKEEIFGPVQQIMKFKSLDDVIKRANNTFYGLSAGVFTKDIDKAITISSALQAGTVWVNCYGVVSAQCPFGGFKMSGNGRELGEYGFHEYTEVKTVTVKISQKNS
The depositor's hits bear a star; ? = inconclusive; . = no result shown; ! = not confirmed by another sample; [ ] = remark or other dose. Only some compounds are listed: those with a hit (about 8.9% of all), similar ones and a draw of the others. Unless noted, calls come from the whole dose curve; as a rule, active = well fitted curve in the direction sought with a large enough effect; inconclusive = small, poorly fitted or top-dose-only effect, or another doubt; inactive = no such curve, though single readings can be large; an effect the other way counts as inactive or inconclusive. Unless noted, % is set by controls: 0 for no effect and ±100 for the full control effect.

SMILES	NPSR antag	ALOX12 inhib	IMPase cell inh	IMPase Li inh	HPGD block	ALDH1A1 block
COc1ccccc1-n1cc(CN2CCN(C3CCCC3)C(CCO)C2)cn1 (centres undefined)	-9%	.	.	28%	.	-4%
COc1ccc(CCNC(=O)CN(c2cccc([N+](=O)[O-])c2)S(C)(=O)=O)cc1OC	18%	.	.	-6%	.	-3%
C/C(CC(=O)Nc1ccc(OCc2ccccc2)cc1)=N\NC(=O)C(=O)Nc1cccc(C)c1	-9%	-4%	.	-11%	-5%	-3%
COc1ccc(NC(=O)C(c2ccccc2)N2CCN(c3ccccn3)CC2)cc1Cl (centres undefined)	-43%	.	.	34%	.	8.9µM*
O=[N+]([O-])c1cccc(-c2n[nH]c(=S)n2Cc2ccccc2)c1	2%	-3%	.	-2%	25µM*	?
COc1ccc(C(=O)N2CCC(C(=O)c3c(C)cc(C)cc3C)CC2)cc1	26%	.	.	.	.	22µM*
Cc1ccc(-c2cc(=O)[nH][nH]2)c(C)c1	4%[46.1 µM]	-9%	4	29%[38.3 µM]	-8%	4%
Cc1cc(S(=O)(=O)N2CCCC2)c(C)s1	-2%[46.1 µM]	-3%	-2	.	.	7.9µM*
CCn1cc(C(=O)NCc2ccco2)c(=O)c2cc(S(=O)(=O)N3CCCCCC3)ccc21	?	-12%	-3	9%[38.3 µM]	-24%	8.9µM*
COc1ccc(-n2c(=O)c(-c3cccc(Cl)c3)nc3cncnc32)cc1	.	.	.	9%	.	17%
Cc1cc(N2CCCCC2)nc(N)n1	7%	-5%	.	4%	-3%	10%
CCC1CCCCN1C(=O)CSc1nc(N)cc(N)n1 (centres undefined)	12%	.	.	0%	.	8.9µM*
CC(C)(C)CC(=O)NC(=S)NCc1ccccc1	-30%	.	.	3%	.	-2%
COc1ccc(Cn2nnnc2C(c2ccccc2Cl)N2CCN(C3CCCC3)CC2)cc1 (centres undefined)	?	-2%	19	.	.	-9%
CCn1nnnc1-c1ccc(OC)c(S(=O)(=O)Nc2ccc(C(=O)OC)cc2)c1	-12%[46.1 µM]	-1%	25	20%[38.3 µM]	-8%	7.1µM*
O=C(N=NC(=O)c1ccc2c(O)n(CC3CCCO3)c(O)c2c1)c1cccnc1 (centres undefined)	-16%	.	.	.	.	?
CCOC(=O)c1c(C)n(-c2ccc(C)cc2)c2c(CC(C)=O)c(Br)c(OC)c(O)c12	10µM*	0%	2	35%[38.3 µM]	-4%	7%
COc1ccc(CN2C(=O)CS(=O)CC2=O)cc1OC	2%[46.1 µM]	1%	8	-1%	-12%	8.9µM*
Cc1ccc(Nc2nnc(SCC(=O)Nc3ccccc3[N+](=O)[O-])s2)cc1	-6%	11%	1	15%	-12%	0%
COc1ccc(C2CC(=O)c3c(C)nc(N4CCN(c5ccccc5)CC4)nc3C2)cc1 (centres undefined)	-12%[46.1 µM]	4%	0	30%[38.3 µM]	?	?
CC(=O)Nc1ccc(Oc2cc(N)cc([N+](=O)[O-])c2)cc1	5%	.	.	-3%	.	-3%
O=C(c1ccc(-c2ccccc2)cc1)N1CCCC1	-10%[46.1 µM]	-6%	6	16%[38.3 µM]	1.6µM*	-15%
O=[N+]([O-])/C(C(Cl)=C(Cl)Cl)=C(/Sc1ccccc1)N1CCCCC1	?	.	.	.	.	18µM*
COc1cccc(/C=C/c2ccccn2)c1O	-2%	.	.	.	.	.
O=C(NCc1cccnc1)c1cn(CCc2ccccc2)nn1	2%[46.1 µM]	-3%	-5	19%[38.3 µM]	-2%	-6%
SMILES	NPSR antag	ALOX12 inhib	IMPase cell inh	IMPase Li inh	HPGD block	ALDH1A1 block
COc1ccc(OCC(=O)Nc2ccc(-c3nc4cc(C)cc(C)c4o3)cc2)cc1	.	.	-5	.	.	.
COc1ccc(CNC(=O)CCCNS(=O)(=O)c2cccc3nonc23)cc1	-8%[46.1 µM]	0%	15	16%[38.3 µM]	-6%	14µM*
Cc1ccc(NCCC(=O)c2cccs2)cc1C	-18%	.	.	10%	.	1.6µM*
CCSc1nc2c(c(=O)[nH]c(=O)n2C)n1CC(O)COc1ccccc1C (centres undefined)	14%[46.1 µM]	-3%	1	-12%[38.3 µM]	14µM*	28µM*
O=C(c1ccc(S(=O)(=O)N2CCCCCC2)cc1)N1CCN(c2ccccn2)CC1	-23%[46.1 µM]	6%	11	10%	-18%	13µM*
COc1cc(C(=O)Oc2ccccc2/C=N/NC(=O)c2ccc(C)cc2)cc(OC)c1OC	-6%[46.1 µM]	-9%	8	3%[38.3 µM]	-7%	3%
COc1ccc(CNC(=O)C/C(C)=N/NC(=O)C(c2ccccc2)c2ccccc2)cc1	-6%[46.1 µM]	-1%	-2	-2%[38.3 µM]	-1%	22µM*
O=C(/C=C/c1ccco1)NC(=S)Nc1ccc(O)c(-c2nc3ccccc3s2)c1	1µM*	-6%	-10	3%	-20%	?
CC/C=C\C/C=C\C/C=C\C/C=C\C/C=C\C/C=C\CCC(N)=O	.	-3%	.	17%	-7%	-7%
COc1cccc(C(=O)Nc2ccc(S(=O)(=O)Nc3nccc(C)n3)cc2)c1	-6%	0%	.	6%	28µM*	-11%
CN(C(=O)CCl)C1CCCc2ccccc21 (centres undefined)	-31%	.	.	-2%	.	0.4µM*
COc1ccc(S(=O)(=O)NCC(c2cccnc2)N2CCN(c3ccccc3)CC2)cc1C (centres undefined)	-22%[46.1 µM]	-6%	8	7%[38.3 µM]	-16%	13µM*
O=C1NC(c2ccccc2)Nc2c1sc(=S)n2-c1ccccc1 (centres undefined)	-29%	.	.	7%	.	32µM*
COc1cc(/C=N/N2C(=O)CSC2=S)ccc1O	-16%[46.1 µM]	?	10	20%[38.3 µM]	-18%	28µM*
CCCCNc1ccc(S(=O)(=O)c2cccc([N+](=O)[O-])c2)cc1[N+](=O)[O-]	-25%	1%	.	2%	-18%	-8%
CCCN1C(=O)S/C(=C\c2ccc(N3CCOCC3)o2)C1=O	-30%	.	.	47%	.	0.22µM*
Cc1ccccc1C(=O)N/C(=C/c1ccc(-c2cccnc2Cl)o1)C(=O)NCCCN1CCN(C)CC1	-24%[46.1 µM]	3%	17	-7%[38.3 µM]	-17%	-12%
COc1ccccc1NS(=O)(=O)c1ccc(NN=C2CCCCC2)c([N+](=O)[O-])c1	-14%	-3%	.	19%	-12%	-5%
CC1CCN(CCCNC(=O)c2ccc3c(=O)n(Cc4ccc(Cl)cc4)c(=S)[nH]c3c2)CC1	?	.	.	1%	.	16µM*
COCCn1c(C)cc(/C=C2/SC(=O)N(C(C)C(=O)OC)C2=O)c1C (centres undefined)	-43%	.	.	.	.	.
